Assay [1] in a line: A CellTox Green Cytotoxicity Assay to monitor cytotoxicity in HEK293 cells - 32 hour (AID 1224881). Further: nearly all actives have a fitted effect of over 40% in size. Further: potency means the concentration at half of the fitted maximal effect. An outline of the steps: (§1)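 Dead-cell fluorescence measured kinetically: asymmetric cyanine dye, HEK293, 600 cells/well, 5 h settle, 23 nL cpd/DMSO, 37 C, reads 0–40 h every 8 h.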
Assay [2] in a line: A CellTox Green Cytotoxicity Assay to monitor cytotoxicity in HepG2 cells - 0 hour (AID 1224882). Further: nearly all actives have a fitted effect of over 35% in size. The essentials:
(§2)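 First, HepG2 cells (600/well) mixed with reagent were plated; second, after 5 h at 37 C they received compounds via pintool; third, fluorescence was measured at 0 h through 40 h at 8 h intervals.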

Assay [3] can be described thus: A CellTox Green Cytotoxicity Assay to monitor cytotoxicity in HepG2 cells - 32 hour (AID 1224883). Further: nearly all actives have a fitted effect of over 50% in size. Further: potency means the concentration at half of the fitted maximal effect. The essentials:
as §2

The nature of assay [4]: qHTS RealTime-Glo MT Cell Viability Assay in HepG2 cells - 16 hour (AID 1224885). Further: nearly all actives have a fitted effect of over 50% in size. Further: potency means the concentration at half of the fitted maximal effect. An outline of the steps:
(§3)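 Cell number in HepG2 cultures estimated from NanoLuc luminescence generated by metabolic reduction of a prosubstrate by living cells. The homogeneous, nonlytic format allowed repeated reads at 0, 8, 16, 24, 32 and 40 h of compound exposure.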

Assay [5] can be described thus: qHTS RealTime-Glo MT Cell Viability Assay in HEK293 cells - 24 hour (AID 1224886). Further: nearly all actives have a fitted effect of over 50% in size. Further: potency means the concentration at half of the fitted maximal effect. An outline of the steps:
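Homogeneous bioluminescent viability format in HEK293 cells (600 cells/well). Following 5 h at 37 C/5% CO2, 23 nL compound was pintooled; the signal was measured repeatedly during 40 h incubation.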

A short description of assay [6]: qHTS RealTime-Glo MT Cell Viability Assay in HEK293 cells - 8 hour (AID 1224887). Further: nearly all actives have a fitted effect of over 50% in size. Further: potency means the concentration at half of the fitted maximal effect. The essentials:
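600 HEK293 cells per well, dispensed already mixed with RealTime-Glo MT reagents. Compound dosing came 5 h later. The same wells were read for luminescence at 0, 8, 16, 24, 32 and 40 h of exposure at 37 C.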

A short description of assay [7]: A CellTox Green Cytotoxicity Assay to monitor cytotoxicity in HepG2 cells - 8 hour (AID 1224890). Further: nearly all actives have a fitted effect of over 45% in size. Further: potency means the concentration at half of the fitted maximal effect. The essentials:
as §2

A short description of assay [8]: A CellTox Green Cytotoxicity Assay to monitor cytotoxicity in HEK293 cells - 16 hour (AID 1224888). Further: nearly all actives have a fitted effect of over 35% in size. Further: potency means the concentration at half of the fitted maximal effect. The essentials: as §1
Assay [9] in a line: qHTS RealTime-Glo MT Cell Viability Assay in HepG2 cells - 0 hour (AID 1224889). Further: nearly all actives have a fitted effect of over 50% in size. Further: potency means the concentration at half of the fitted maximal effect. The essentials:
as §3

The nature of assay [10]: A CellTox Green Cytotoxicity Assay to monitor cytotoxicity in HEK293 cells - 8 hour (AID 1224884). Further: nearly all actives have a fitted effect of over 35% in size. The essentials:
as §1

Values joined by “and” are separate entries in the source; they are usually repeats but may differ in a detail not shown here. Equal values may be shown once. Results filed as inconclusive are left out. Some structures have more than one record in an assay (separate samples or runs), and their calls can disagree. Active and inactive are the calls of the source. The call rests on the fitted dose curve; in most records, active means well fitted curve in the direction sought with a large enough effect in the repeat runs; inconclusive means weak or mixed curves; inactive means no such curve, though single readings can be large; an effect the other way counts as inactive or inconclusive.

Consider `O=C1c2ccccc2C(=O)C1C(=O)C(c1ccccc1)c1ccc(Cl)cc1` (stereo not drawn), for which the Potency entry in assay [1], in [2], in [4], in assay [5] and in assay [6] was “inactive” in each case. Also, the Potency was 54.9 µM (active) in [3] and 49 µM (active) in assay [7].
Take `O=c1ssc(Cl)c1Cl`: the Potency in [1] is 24.5 µM (active); in [3], 19.5 µM (active); in assay [4] it was 21.9 µM (active); in assay [5] it was 15.5 µM (active); in [6], 17.4 µM (active); in [8], 38.9 µM (active). Further, the Potency in assay [9] is 43.6 µM (active); in assay [7], 24.5 µM (active). Also, the Potency result in [2] is “inactive”.
Take `CC1(C)CN=C(NN=C(/C=C/c2ccc(C(F)(F)F)cc2)/C=C/c2ccc(C(F)(F)F)cc2)NC1`: the Potency in assay [1] was 54.9 µM (active); in [3], 17.4 µM (active); in assay [4], 19.5 µM (active); in assay [5], 43.6 µM (active); in [7], 34.7 µM (active). The Potency entry in assay [2] and in assay [9] was “inactive” throughout.
For `N#CCCC(Br)(C#N)CBr` (stereo not drawn), the Potency in [1] was 54.9 µM (active); in assay [3], 30.9 µM (active); in [4], 38.9 µM (active); in [5], 24.5 µM (active); in assay [6], 49 µM (active); in assay [7], 54.9 µM (active). Also, the Potency entry in [2] and in assay [9] was “inactive” each time.
For `Clc1ccc(CSC(Cn2ccnc2)c2ccc(Cl)cc2Cl)cc1` (stereo not drawn), the Potency entry in assay [1], in assay [2], in assay [3], in assay [10], in assay [9] and in assay [7] was “inactive” throughout.
Take `CCCN(CCC)c1c([N+](=O)[O-])cc(S(N)(=O)=O)cc1[N+](=O)[O-]`: the Potency in assay [1] is 26.2 µM (active); in [3] it was 26.2 µM (active); in assay [4] it was 24.5 µM (active); in [6], 31.6 µM (active); in assay [7], 23.3 µM (active). The Potency entry in [2] and in [9] was “inactive” in each case.
For the compound `S=C(SSC(=S)N1CCCCC1)N1CCCCC1`, the Potency in assay [1] was 0.107 µM (active); in assay [3], 0.19 µM (active). The Potency entry in assay [2], in [10], in [8] and in assay [9] was “inactive” in each case.
For the compound `C[C@@H]1O[C@@H](O[C@H]2C[C@@H](O)[C@]3(CO)[C@H]4[C@H](O)C[C@]5(C)[C@@H](C6=CC(=O)OC6)CC[C@]5(O)[C@@H]4CC[C@]3(O)C2)[C@H](O)[C@H](O)[C@H]1O`, the Potency result in assay [1], in [2], in [3], in assay [10], in assay [8] and in assay [7] was “inactive” throughout.
In the case of `CC(C)C1CCC(Cc2ccc(Cl)cc2)C1(O)Cn1cncn1` (stereo not drawn), the Potency was 34.3 µM (active) in assay [1]; 43.2 µM (active) in [3]; 34.3 µM (active) in assay [4]; 12.2 µM (active) in assay [5]; 13.7 µM (active) in [6]; 54.4 µM (active) in [7]. Also, the Potency entry in assay [2], in [8] and in [9] was “inactive” each time.
For `Oc1ccc(C(c2ccc(O)cc2)(C(F)(F)F)C(F)(F)F)cc1`, the Potency in [1] was 43.4 µM (active) and inactive; in assay [3], 54.7 µM (active) and 54.9 µM (active); in [5] it was 43.4 µM (active). For the same compound, the Potency result in assay [2], in assay [4], in assay [9] and in assay [7] was “inactive” each time.
`c1ccc2c(c1)OCC(C1=NCCN1)O2` (stereo not drawn): the Potency in [1] was 19 µM (active). Also, the Potency result in assay [2], in assay [3], in assay [4], in [6], in assay [8] and in assay [9] was “inactive” throughout. In addition, the Potency entry in assay [7] was “inactive”.
Consider `SCc1ccco1`, for which the Potency entry in assay [1], in [2], in assay [3], in [4], in [5] and in assay [6] was “inactive” in each case. The Potency entry in [8], in assay [9] and in [7] was “inactive” in each case.
For the compound `C[C@]12CC[C@H](O)C[C@H]1CC[C@@H]1[C@@H]2C[C@@H](O)[C@]2(C)[C@@H](C3=CC(=O)OC3)CC[C@]12O`, the Potency result in assay [1], in assay [2], in [3], in [4], in [6] and in assay [8] was “inactive” each time. Also, the Potency entry in [9] and in assay [7] was “inactive” throughout. Also, the Potency in assay [5] is 0.616 µM (active).
Turning to `CC(C)CC(C)N` (stereo not drawn), the Potency result in assay [1], in assay [2], in assay [3], in [4], in assay [5] and in assay [6] was “inactive” throughout. Also, the Potency result in assay [9] and in [7] was “inactive” in each case.
For the compound `CC(C)[C@H](C(=O)O[C@H](C#N)c1cccc(Oc2ccccc2)c1)c1ccc(Cl)cc1`, the Potency result in [1], in assay [2], in assay [3], in [4], in assay [8] and in assay [9] was “inactive” throughout. Also, in assay [7], the Potency result was “inactive”.
In the case of `CC(C)CBr`, the Potency result in [1], in assay [2], in [3], in assay [4], in assay [6] and in assay [8] was “inactive” each time. Besides, the Potency entry in assay [9] and in [7] was “inactive” in each case.
In the case of `C[C@H]1CC[C@@H]2[C@@H](C)[C@H]3[C@H](C[C@H]4[C@@H]5CC=C6CC(O[C@@H]7O[C@H](CO)[C@H](O)[C@H](O[C@@H]8O[C@H](CO)[C@@H](O)[C@H](O)[C@H]8O)[C@H]7O[C@H]7O[C@@H](C)[C@H](O)[C@@H](O)[C@H]7O)CC[C@]6(C)[C@H]5CC[C@]34C)N2C1` (stereo partly drawn), the Potency in assay [1] is 5.06 µM (active); in assay [3], 22.6 µM (active); in assay [4] it was 50.6 µM (active); in [5] it was 12.7 µM (active); in assay [6], 8.99 µM (active); in [8], 7.14 µM (active). Moreover, the Potency in assay [7] is 25.3 µM (active). The Potency result in assay [2] and in assay [9] was “inactive” throughout.
Turning to `COc1cc(N)c(Cl)cc1C(=O)NC1CN2CCC1CC2` (stereo not drawn), the Potency result in [1], in assay [2], in assay [3], in assay [4], in assay [5] and in assay [6] was “inactive” throughout. Also, the Potency entry in assay [8], in assay [9] and in assay [7] was “inactive” in each case.
For `COP(=O)(OC)SCn1c(=O)oc2cc(Cl)cnc21`, the Potency entry in assay [1], in [2], in assay [3], in assay [4], in assay [6] and in assay [8] was “inactive” throughout. In addition, the Potency result in assay [9] and in assay [7] was “inactive” in each case.
`O=c1oc2ccccc2c(O)c1Cc1c(O)c2ccccc2oc1=O`: the Potency result in [1], in [2], in [3], in [10], in [6] and in assay [7] was “inactive” throughout.
On to `CC(C)C(=O)Cl`, for which the Potency entry in [1], in assay [2], in [3], in [4], in assay [5] and in assay [6] was “inactive” in each case. For the same compound, the Potency entry in assay [8], in assay [9] and in [7] was “inactive” each time.
For `Cc1ccc(OP(=O)(Oc2ccccc2)Oc2ccccc2)cc1`, the Potency result in assay [1], in assay [2], in [3], in [4], in [5] and in assay [6] was “inactive” each time. The Potency entry in assay [8], in [9] and in [7] was “inactive” throughout.
For `CCOC(=O)OC1=C(c2cc(C)ccc2C)C(=O)NC12CCC(OC)CC2` (stereo not drawn), the Potency entry in [1], in assay [2], in assay [3], in assay [4], in assay [5] and in [6] was “inactive” in each case. Also, the Potency entry in [8], in [9] and in assay [7] was “inactive” throughout.
For `O=C(NC(=O)c1c(F)cccc1F)Nc1cc(Cl)c(OC(F)(F)C(F)F)c(Cl)c1`, the Potency result in assay [1], in assay [2], in [3], in assay [4], in [5] and in assay [6] was “inactive” each time. For the same compound, the Potency result in assay [9] and in assay [7] was “inactive” throughout.
With `Cn1[nH]nnc1=S`, the Potency entry in assay [1], in [2], in [3], in assay [4], in assay [6] and in assay [9] was “inactive” throughout. For the same compound, in assay [7], the Potency entry is “inactive”.
Turning to `CC(=O)c1ccc(-c2ccccc2)cc1`, the Potency result in assay [1], in assay [2], in [3], in assay [4], in assay [5] and in [6] was “inactive” each time. The Potency entry in assay [8], in assay [9] and in [7] was “inactive” throughout.
For the compound `Cc1cc(C)cc(OP(=O)(Oc2cc(C)cc(C)c2)Oc2cc(C)cc(C)c2)c1`, the Potency entry in [1], in [2], in assay [3], in assay [4], in [5] and in assay [6] was “inactive” each time. In addition, the Potency result in [8], in assay [9] and in assay [7] was “inactive” in each case.
`CN(C)C1CSSSC1`: the Potency result in assay [1], in assay [2], in [3], in assay [4], in assay [5] and in [8] was “inactive” each time. Further, the Potency result in assay [9] and in [7] was “inactive” in each case.
In the case of `Cc1ccc(CCl)cc1`, the Potency entry in [1], in assay [2], in assay [3], in [4], in [5] and in assay [6] was “inactive” throughout. The Potency result in [9] and in assay [7] was “inactive” throughout.
As to `CN(CCCC(O)c1cccnc1)N=O` (stereo not drawn), the Potency entry in assay [1], in [2], in assay [3], in [4], in assay [5] and in assay [6] was “inactive” in each case. Besides, the Potency entry in assay [8], in [9] and in assay [7] was “inactive” in each case.

These data come from PubChem BioAssay (Tox21).
